A number with no mark means an inactive call. How the calls were made is not given here.
Test: inhibition of PAO1 biofilm formation – strain PAO1, LB-PBS medium, absorbance 600 nm, primary screen (AID 1176); further: test concentration not given here
Conditions: P. aeruginosa PAO1 growth/biofilm, A600, 12 h; higher = more signal

Row | SMILES | z-score
1 | CN1CCC(CCCO)=CC1c1ccc(CN2CCCC2)cc1 (stereo unspecified) | 0.661
2 | C=C[C@H](C)[C@@H](O)c1ccc(O)c2ccccc12 | 1.03
3 | COCCOC(=O)N1C(=O)[C@@]2(c3cc(C#CC4=CCCCC4)ccc31)[C@H](C(=O)N1CCc3cc(OC)c(OC)cc3C1)[C@H]1C(=O)O[C@H](c3ccccc3)[C@H](c3ccccc3)N1[C@@H]2c1ccccc1OCCO | 2.41
4 | COC(=O)C1=CC(CCCO)=CC(C2CC2)N(Cc2sc3ccccc3c2Cl)C=C1C(=O)OC (stereo unspecified) | -0.0065
5 | NC(=O)NCC#Cc1ccc2c(c1)[C@]1(C(=O)N2)[C@H](C(=O)N2CCCCCCC2)[C@H]2C(=O)O[C@H](c3ccccc3)[C@H](c3ccccc3)N2[C@@H]1c1ccc(OCCO)cc1 | 2.1
6 | COc1ccccc1CN1C(=O)c2ccccc2[C@@H](C(=O)NCCN2CCOCC2)[C@@H]1c1ccc(CO)cc1 | 1.56
7 | O=c1cccc(C=Cc2ccccc2)o1 | -0.212
8 | C=C[C@@H](COC(C)=O)N(Cc1ccc([N+](=O)[O-])cc1)S(=O)(=O)c1ccc(Br)cc1 | -0.801
9 | CC(C)C(=C=CC[C@@H](O)c1ccccc1OCCO)C[C@@H](O)c1ccccn1 | 0.142
10 | CCCCC=C[C@@H](NC(=O)c1ccc(C(=O)OC)cc1)c1ccccc1 | -0.567
11 | O=c1oc(-c2ccccc2)nc2cc(Br)ccc12 | 0.0493
12 | C=CC(COC(C)=O)NS(=O)(=O)c1ccc(Br)cc1 (stereo unspecified) | 0.212
13 | CS(=O)(=O)CCOC(=O)C1=CC(CCCO)=CC(c2cccs2)N(Cc2cc3c(cc2Br)OCO3)C=C1C(=O)OCCS(C)(=O)=O (stereo unspecified) | 0.142
14 | CCC[C@@H]1C=C(C(=O)O)[C@H](c2ccc(C)cc2)N1S(=O)(=O)c1ccc(C)cc1 | 0.89
15 | CC(C)NC(=O)[C@@H]1c2ccccc2C(=O)N(Cc2ccccc2)[C@H]1c1ccc(CO)cc1 | 0.292
16 | Cc1ccc(S[C@]2(C(=O)NCc3ccccc3)CC(=O)N(Cc3ccccc3)[C@@H]2c2ccc(CO)cc2)cc1 | 0.429
17 | COC(=O)c1ccc(C(O)C2C=CC3C(=O)N(C)C(=O)C3N2NC(=O)OC(C)(C)C)o1 (stereo unspecified) | 0.599
18 | COc1ccc(C(=O)Nc2cccc(CN3C(=O)[C@]4(O[C@H](CC(=O)N5CCC[C@H]5CO)[C@@H]([Si](C)(C)c5ccc(OC)cc5)[C@@H]4C)c4ccccc43)c2)cc1 | 0.0943

Row | SMILES | z-score
19 | CC(C)Cc1ccc(CN2CC[C@@H](NS(=O)(=O)c3ccccc3)C2)cc1 | -0.0126
20 | C=CCC(OC(C)=O)[C@@H]1[C@@H](N(Cc2cccc3ccccc23)C(=O)c2cccc3ccccc23)c2cc(OCCCO)ccc2N1C(=O)c1ccc2ccccc2n1 (stereo partly specified) | -0.334
21 | COCCOC(=O)N1C(=O)[C@@]2(c3cc(C#CCNC(N)=O)ccc31)[C@H](c1ccc(OCCO)cc1)N1[C@H](c3ccccc3)[C@H](c3ccccc3)OC(=O)[C@H]1[C@@H]2C(=O)N1CCc2cc(OC)c(OC)cc2C1 | 2.26
22 | O=C1C=CC(=O)[C@@H]2CC(COc3ccccc3)=C3[C@@H](CCc4ccccc4)OB(O)C[C@@H]3[C@H]12 | 0.212
23 | [N-]=[N+]=NCc1ccccc1[C@@H]1OC(c2ccc(OCCCO)cc2)=N[C@]1(Cc1ccccc1N=[N+]=[N-])C(=O)NCc1ccccc1 | 0.603
24 | NCCCCCCNC(=O)[C@H]1C[C@H]2C(=O)NCC(=O)N2[C@H]1c1cccc(OCCO)c1 | -0.475
25 | CCCCCN1CC=CC23O[C@@H]4/C=C\CCC(C)OC(=O)C4[C@H]2C(=O)N(CCCCCO)[C@@H]3C1=O (stereo partly specified) | 0.357
26 | O=C(NCc1ccccc1)[C@]1(CCS(=O)(=O)c2ccccc2)N=C(c2ccc(OCCCO)cc2)O[C@@H]1c1ccccc1 | 0.0937
27 | C=CC(=C)C1=CCO[C@@H]1[C@H]1CCCN1S(=O)(=O)c1ccccc1[N+](=O)[O-] | -0.578
28 | COc1ccc(C(=O)Nc2cccc(CN3C(=O)[C@@]4(O[C@@H](CCn5cc(CCO)nn5)[C@H]([Si](C)(C)c5ccc(OC)cc5)[C@H]4C)c4ccccc43)c2)cc1 | 0.769
29 | CCCC[C@H]1OB(O)C[C@H]2C1=C(C)C[C@H]1C(=O)N(Cc3ccccc3)C(=O)[C@H]12 | 0.0481
30 | COc1ccc(NN2C(C(O)c3ccc(OC)c(OCc4ccccc4)c3)C=CC3C(=O)N(C4CCCCC4)C(=O)C32)cc1 (stereo unspecified) | 0.946
31 | COCC(=C=CC[C@H](O)c1ccc(OCCO)cc1)C[C@H](O)c1cc(Cl)cc(Cl)c1O | 0.354
32 | O=C/C=C/c1ccc2c(c1)OCO2 | 0.227
33 | Cc1ccc(S[C@]2(C(=O)NCC(C)C)CC(=O)N(Cc3ccccc3Cl)[C@@H]2c2ccc(CO)cc2)cc1 | -0.205
34 | CN(C)C(=O)[C@]1(CCC(=O)OC(C)(C)C)N=C(c2ccc(OCCCO)cc2)O[C@@H]1c1ccccc1N=[N+]=[N-] | -0.758
35 | [N-]=[N+]=NCc1ccccc1C[C@]1(C(=O)NCCN2CCOCC2)N=C(c2ccc(OCCCO)cc2)O[C@H]1c1ccccc1N=[N+]=[N-] | 1.57
36 | O=C1O[C@H](c2ccccc2)[C@H](c2ccccc2)N2[C@H]1[C@@H](C(=O)Nc1nc3ccccc3s1)[C@]1(C(=O)Nc3ccccc31)[C@H]2c1ccc(O)cc1 | 1.18

From PubChem BioAssay
